These results are taken from PubChem BioAssay (EPA / NIEHS).

In assay [1] the target is Glucocorticoid receptor (Homo sapiens) (UniProt P04150). The experiment in a line: ATG_GR_TRANS: Attagene TRANS-FACTORIAL HepG2 Assay for human Glucocorticoid Receptor (GR) (AID 2282978; active means hit-call score of the fitted dose curve at least 0.9, where 1 is the maximum;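 further: activators score as hits since higher reporter transcript over DMSO is fitted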). The note with it: HepG2 Attagene TRANS GR reporter, mRNA transcription. The essentials:
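Readout is reporter transcript from a chimeric GR-Gal4 acting on GAL4-UAS in transfected human HepG2 liver cells after 24 h exposure, quantified by RT-PCR and capillary electrophoresis. Activation fitted upward against DMSO.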

For assay [2], the target named is Bile acid receptor (Homo sapiens) (UniProt Q96RI1). Briefly: ATG_FXR_TRANS: Attagene TRANS-FACTORIAL HepG2 Assay for Farnesoid X Receptor (FXR) (AID 2282979; active means hit-call score of the fitted dose curve at least 0.9, where 1 is the maximum;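 further: hits raise reporter mRNA above DMSO so AC50 marks FXR activation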). The note with it: HepG2 Attagene TRANS FXR-GAL4 reporter transcription. The essentials: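 HepG2 cells transiently transfected with reporter constructs in which a chimeric FXR-GAL4 protein drives a GAL4-UAS reporter; 24 h compound exposure. Reporter mRNA measured by RT-PCR, FAM labelling, HpaI digestion and capillary electrophoresis; gain-of-signal versus DMSO.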

In assay [3] the target is Oxysterols receptor LXR-alpha (Homo sapiens) (UniProt Q13133). Briefly: ATG_LXRa_TRANS: Attagene TRANS-FACTORIAL HepG2 Assay for human Liver X Receptor alpha (LXRa) (AID 2282980; active means hit-call score of the fitted dose curve at least 0.9, where 1 is the maximum). The note with it: HepG2 Attagene TRANS reporter, LXRa transactivation. The essentials: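 HepG2 cells were transiently transfected with multiplexed reporter units driven by chimeric LXRa–GAL4 fusion proteins, then dosed for 24 h. Reporter mRNA was quantified by RT-PCR, fluorescent labelling and capillary electrophoresis; gain of signal fitted against DMSO baseline.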

Assay [4] has as its target Hepatocyte nuclear factor 4-alpha (Homo sapiens) (UniProt P41235). The experiment in a line: ATG_HNF4a_TRANS: Attagene TRANS-FACTORIAL HepG2 Assay for human Hepatocyte Nuclear Factor 4 alpha (HNF4a) (AID 2282982; active means hit-call score of the fitted dose curve at least 0.9, where 1 is the maximum). The note with it: HepG2 HNF4a transactivation reporter, mRNA readout. Put shortly:
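Activity of an exogenous HNF4a–Gal4 fusion scored as induced GAL4-UAS reporter transcripts after 24 h chemical exposure of transfected human HepG2 cells. Read-out via RT-PCR with 6-FAM labelling and capillary electrophoresis; rise over DMSO baseline.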

The target in assay [5] is Nuclear receptor subfamily 4 group A member 2 (Homo sapiens) (UniProt P43354). Briefly: ATG_NURR1_TRANS: Attagene TRANS-FACTORIAL HepG2 Assay for human Nuclear Receptor Related Protein 1 (NURR1) (AID 2282985; active means hit-call score of the fitted dose curve at least 0.9, where 1 is the maximum). The note with it: HepG2 Attagene TRANS reporter, mRNA readout. Put shortly: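 Reporter transcript induction, measured by RT-PCR with fluorescent labelling, HpaI digestion and capillary electrophoresis, after 24 hr dosing of human HepG2 cells transiently expressing an exogenous NR-Gal4 fusion with GAL4-UAS-driven reporters; DMSO as baseline.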

Assay [6] concerns the target Transcriptional activator Myb (Homo sapiens) (UniProt P10242). The experiment in a line: ATG_Myb_CIS: Attagene CIS-FACTORIAL HepG2 Assay for human Myeloblastosis (Myb) Proto-Oncogene Transcription Factor (AID 2282986). The note with it: HepG2 Attagene CIS-FACTORIAL Myb reporter transcription; actives raise or lower the signal. Put shortly: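 Reporter mRNA is quantified by RT-PCR and capillary electrophoresis 24 h after dosing HepG2 cells transfected with cis-regulated reporter units, which track endogenous transcription factor activity. Gain and loss of signal are fitted versus DMSO baseline.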

The target in assay [7] is Nuclear respiratory factor 1 (Homo sapiens) (UniProt Q16656). Briefly: ATG_NRF1_CIS: Attagene CIS-FACTORIAL HepG2 Assay for human Nuclear Respiratory Factor 1 (NRF1) Orphan Gene (AID 2282987). The note with it: HepG2 NRF1 cis-element reporter, Attagene multiplex; actives raise or lower the signal. Put shortly:
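Endogenous NRF1-driven reporter transcription in transfected HepG2 cells after 24 h treatment. Readout: RT-PCR products, 6-FAM labelled and resolved by capillary electrophoresis; changes fitted both directions relative to DMSO.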

Assay [8] in a line: ATG_NFI_CIS: Attagene CIS-FACTORIAL HepG2 Assay for human Nuclear Factor I (NFI) (AID 2282989). The note with it: HepG2 cis-regulatory reporter, NFI response element transcription; actives raise or lower the signal. The essentials:
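After transient transfection of HepG2 with cis-promoter reporter constructs and 24 h dosing, RNA is reverse-transcribed, amplified, 6-FAM end-labelled and HpaI-digested before capillary analysis. Bidirectional curve fitting against DMSO.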

Assay [9] concerns the target Myc proto-oncogene protein (Homo sapiens) (UniProt P01106). The experiment in a line: ATG_Myc_CIS: Attagene CIS-FACTORIAL HepG2 Assay for human Myelocytomatosis (Myc) Proto-Oncogene Transcription Factor (AID 2282990). The note with it: HepG2, Attagene cis-reporter transcription factor activity; actives raise or lower the signal. Put shortly:
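HepG2, transient MRTU transfection (cis promoters, endogenous TFs); 24 h dosing; TriZol RNA → oligo(dT) RT → PCR → 6-FAM primer extension → HpaI cut → CE. Bidirectional fit vs DMSO.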

Assay [10] is described as follows: ATG_NRF2_ARE_CIS: Attagene CIS-FACTORIAL HepG2 Assay for human Nuclear Factor Erythroid 2 Related Factor 2 (NFR2) response to Antioxidant Response Elements (ARE) (AID 2282992). The note with it: HepG2 Attagene ARE/NRF2 reporter, transcription factor activity; actives raise or lower the signal. Put shortly:
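Using transiently transfected HepG2 cells exposed for 24 h, reporter mRNA levels were determined by RT-PCR with fluorescent primer extension and capillary electrophoresis, analysed for gain or loss of signal against DMSO.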

Assay [11] in a line: ATG_Oct_MLP_CIS: Attagene CIS-FACTORIAL HepG2 Assay for human Octamer-Binding Transcription Factor (Oct) (AID 2282993). The note with it: HepG2 Attagene cis-factorial Oct reporter, mRNA; actives raise or lower the signal. Put shortly:
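Cells of the HepG2 line express promoter-controlled reporter sequences whose mRNA levels, after 24 h treatment, are measured by RT-PCR and capillary electrophoresis. Increases and decreases are scored relative to DMSO.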

In assay [12] the target is Cellular tumor antigen p53 (Homo sapiens) (UniProt P04637). The experiment in a line: ATG_p53_CIS: Attagene CIS-FACTORIAL HepG2 Assay for human p53 Transcription Factor (AID 2282994). The note with it: HepG2 p53 cis-element reporter, Attagene mRNA; actives raise or lower the signal. The essentials:
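In HepG2 cells, reporter transcription units under cis-regulatory promoters were transiently introduced. Following 24 h treatment, RNA was processed to labelled, digested cDNA fragments read by capillary electrophoresis; fitting was bidirectional versus DMSO.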

Assay [13] can be described thus: BSK_3C_uPAR: BioMAP Diversity Plus: 3C Assay for Urokinase-type plasminogen activator receptor (uPAR) Biomarker Activity (AID 2282998). The note with it: BioMAP 3C HUVEC, uPAR biomarker ELISA; actives raise or lower the signal. The essentials: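 Endothelial primary cells of human umbilical vein origin received test chemical; 24 h later uPAR was assayed by ELISA. Fitting was bidirectional, DMSO as negative control.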
On the technique in general: An ELISA detects its analyte on a solid surface through an enzyme-linked reagent.

Assay [14] is described as follows: BSK_3C_VCAM1: BioMAP Diversity Plus: 3C Assay for Vascular cell adhesion molecule 1 (VCAM1) Biomarker Activity (AID 2282999). The note with it: BioMAP 3C HUVEC, VCAM1 ELISA, cytokine-stimulated; actives raise or lower the signal. Put shortly: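 Activity fitted in both directions relative to DMSO, with ELISA measurement of the surface marker on primary HUVEC (3C) at 24 h post-treatment; parallel SRB staining (0.1% SRB, TCA-fixed, 560 nm) flagged overt cytotoxicity.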

Assay [15] in a line: ATG_M_06_TRANS: Attagene TRANS-FACTORIAL HepG2 Assay for M06 Transcription Factor (Internal Marker) (AID 2282983; active means hit-call score of the fitted dose curve at least 0.9, where 1 is the maximum). The note with it: HepG2 Attagene TRANS M06 internal marker reporter. Put shortly:
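In this multiplexed HepG2 system, compounds are incubated 24 h with cells carrying GAL4-UAS reporter units. Reporter RNA is amplified and resolved by capillary electrophoresis, and induction is scored against DMSO.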

Assay [16] in a line: ATG_M_32_TRANS: Attagene TRANS-FACTORIAL HepG2 Assay for M32 Transcription Factor (Internal Marker) (AID 2282984; active means hit-call score of the fitted dose curve at least 0.9, where 1 is the maximum;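 further: transcript level of a background control reporter unit measured by RT-PCR and capillary electrophoresis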). The note with it: HepG2 Attagene TRANS M32 internal marker reporter. Put shortly: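 Internal background reporter in transfected HepG2: after 24 h chemical exposure, RNA reverse-transcribed, reporter cDNA amplified, fluorescently labelled and HpaI-cut, then sized by capillary electrophoresis. Gain of signal fitted against DMSO control.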

The nature of assay [17]: ATG_NF_kB_CIS: Attagene CIS-FACTORIAL HepG2 Assay for human Nuclear Factor Kappa B (NF-kB) (AID 2282991). The note with it: HepG2 Attagene cis-factorial NF-kB reporter mRNA; actives raise or lower the signal. Put shortly:
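Readout is reporter transcript level, gain or loss versus DMSO, measured 24 h post-dose via RT-PCR, fluorescent labelling and capillary electrophoresis. Human HepG2 liver cells carried transiently transfected CIS reporter constructs reflecting endogenous factors.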

The nature of assay [18]: BSK_3C_TissueFactor: BioMAP Diversity Plus: 3C Assay for Tissue Factor Biomarker Activity (AID 2282997). The note with it: BioMAP 3C HUVEC, tissue factor biomarker readout; actives raise or lower the signal. Put shortly:
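Readout: Tissue Factor ELISA. Cells: human primary umbilical vein endothelium. Time: 24 h after dosing. Analysis: bidirectional fit, DMSO baseline.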

Assay [19] concerns the target Oxysterols receptor LXR-beta (Homo sapiens) (UniProt P55055). The experiment in a line: ATG_LXRb_TRANS: Attagene TRANS-FACTORIAL HepG2 Assay for human Liver X Receptor beta (LXRb) (AID 2282981; active means hit-call score of the fitted dose curve at least 0.9, where 1 is the maximum). The note with it: HepG2 Attagene TRANS GAL4-LXRb reporter, mRNA. Put shortly:
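After 24 h chemical treatment of transfected HepG2 cells carrying exogenous NR-Gal4 chimeras, reporter mRNA was quantified by fluorescent RT-PCR and capillary electrophoresis; activity taken as increase over DMSO controls.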

Results filed as inconclusive are left out. Activity calls are given as the source filed them. How the source made its calls, unless noted: active means hit-call score of the fitted dose curve at least 0.9, where 1 is the maximum; inactive means score below 0.9.

A word on the AC50: it is the midpoint of the concentration-response curve, whichever way the signal moves.

Sequence of Bile acid receptor (Homo sapiens) (Q96RI1 whole entry, looked up, the tested form may be a part): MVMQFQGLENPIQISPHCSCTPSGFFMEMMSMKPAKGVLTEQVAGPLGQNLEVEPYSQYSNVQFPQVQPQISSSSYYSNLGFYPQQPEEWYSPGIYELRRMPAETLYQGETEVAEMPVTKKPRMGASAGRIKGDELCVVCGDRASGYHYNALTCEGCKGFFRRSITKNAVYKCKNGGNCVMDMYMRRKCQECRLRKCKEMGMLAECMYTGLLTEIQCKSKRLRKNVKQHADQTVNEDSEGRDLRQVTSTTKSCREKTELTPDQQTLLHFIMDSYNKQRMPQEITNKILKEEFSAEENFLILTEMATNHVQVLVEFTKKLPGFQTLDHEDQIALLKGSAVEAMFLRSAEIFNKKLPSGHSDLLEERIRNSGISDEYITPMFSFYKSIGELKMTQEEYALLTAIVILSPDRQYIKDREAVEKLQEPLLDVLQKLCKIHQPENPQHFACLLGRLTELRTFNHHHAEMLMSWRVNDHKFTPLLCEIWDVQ
Sequence of Transcriptional activator Myb (Homo sapiens) (P10242 whole entry, looked up): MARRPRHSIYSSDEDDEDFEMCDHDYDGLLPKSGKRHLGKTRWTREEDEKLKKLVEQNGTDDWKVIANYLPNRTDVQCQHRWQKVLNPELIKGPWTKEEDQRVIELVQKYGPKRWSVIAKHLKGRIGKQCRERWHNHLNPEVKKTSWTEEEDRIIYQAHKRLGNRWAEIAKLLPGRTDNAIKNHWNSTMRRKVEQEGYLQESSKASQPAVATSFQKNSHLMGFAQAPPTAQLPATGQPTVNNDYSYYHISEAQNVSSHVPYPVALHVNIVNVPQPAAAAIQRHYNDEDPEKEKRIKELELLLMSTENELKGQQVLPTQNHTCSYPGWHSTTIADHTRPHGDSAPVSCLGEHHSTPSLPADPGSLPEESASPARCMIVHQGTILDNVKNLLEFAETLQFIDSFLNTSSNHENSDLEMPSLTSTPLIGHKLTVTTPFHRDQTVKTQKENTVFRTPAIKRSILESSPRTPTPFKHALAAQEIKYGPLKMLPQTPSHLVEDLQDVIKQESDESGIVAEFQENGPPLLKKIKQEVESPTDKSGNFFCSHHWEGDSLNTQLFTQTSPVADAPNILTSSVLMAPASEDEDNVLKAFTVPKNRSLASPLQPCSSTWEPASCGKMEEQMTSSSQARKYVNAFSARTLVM
Sequence of Myc proto-oncogene protein (Homo sapiens) (P01106 whole entry, looked up): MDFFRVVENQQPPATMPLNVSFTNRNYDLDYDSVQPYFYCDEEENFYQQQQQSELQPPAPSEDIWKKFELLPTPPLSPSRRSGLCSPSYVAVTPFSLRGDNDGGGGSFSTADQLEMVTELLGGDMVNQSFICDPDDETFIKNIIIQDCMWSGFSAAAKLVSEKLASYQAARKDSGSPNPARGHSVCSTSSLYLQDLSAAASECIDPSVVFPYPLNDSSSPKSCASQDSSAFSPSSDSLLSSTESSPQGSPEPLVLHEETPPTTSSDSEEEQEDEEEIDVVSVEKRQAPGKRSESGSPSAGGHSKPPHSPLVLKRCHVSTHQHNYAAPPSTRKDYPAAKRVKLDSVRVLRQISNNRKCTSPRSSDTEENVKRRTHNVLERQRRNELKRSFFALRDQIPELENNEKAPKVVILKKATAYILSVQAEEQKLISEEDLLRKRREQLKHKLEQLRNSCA
Sequence of Cellular tumor antigen p53 (Homo sapiens) (P04637 whole entry, looked up, the tested form may be a part): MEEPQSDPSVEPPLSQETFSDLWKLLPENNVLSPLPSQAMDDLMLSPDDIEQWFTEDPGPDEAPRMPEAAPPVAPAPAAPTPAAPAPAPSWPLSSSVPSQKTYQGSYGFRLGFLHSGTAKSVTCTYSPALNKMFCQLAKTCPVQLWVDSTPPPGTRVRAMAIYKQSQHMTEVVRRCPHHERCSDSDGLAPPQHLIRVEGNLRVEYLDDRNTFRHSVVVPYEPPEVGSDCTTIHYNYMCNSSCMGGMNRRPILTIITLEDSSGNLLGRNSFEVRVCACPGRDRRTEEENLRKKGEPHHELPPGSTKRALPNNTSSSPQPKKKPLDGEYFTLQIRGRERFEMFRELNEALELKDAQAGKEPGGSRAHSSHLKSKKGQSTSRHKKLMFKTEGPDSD
Sequence of Nuclear receptor subfamily 4 group A member 2 (Homo sapiens) (P43354 whole entry, looked up, the tested form may be a part): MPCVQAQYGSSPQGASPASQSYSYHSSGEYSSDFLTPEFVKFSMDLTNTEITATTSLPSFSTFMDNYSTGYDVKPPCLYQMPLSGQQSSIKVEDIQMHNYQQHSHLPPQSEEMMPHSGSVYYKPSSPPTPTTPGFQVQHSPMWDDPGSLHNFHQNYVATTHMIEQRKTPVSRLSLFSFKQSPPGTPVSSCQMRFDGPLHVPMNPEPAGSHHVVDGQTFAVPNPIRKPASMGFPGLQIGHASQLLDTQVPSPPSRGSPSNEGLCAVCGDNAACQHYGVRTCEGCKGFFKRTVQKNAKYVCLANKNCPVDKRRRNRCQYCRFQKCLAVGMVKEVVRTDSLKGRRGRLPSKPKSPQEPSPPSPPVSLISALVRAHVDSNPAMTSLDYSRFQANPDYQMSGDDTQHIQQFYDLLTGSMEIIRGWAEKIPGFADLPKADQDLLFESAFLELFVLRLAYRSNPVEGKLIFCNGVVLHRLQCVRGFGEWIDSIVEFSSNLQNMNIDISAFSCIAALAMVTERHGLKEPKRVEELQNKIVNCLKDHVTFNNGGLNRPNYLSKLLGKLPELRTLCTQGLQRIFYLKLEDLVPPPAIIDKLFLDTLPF
Sequence of Nuclear respiratory factor 1 (Homo sapiens) (Q16656 whole entry, looked up): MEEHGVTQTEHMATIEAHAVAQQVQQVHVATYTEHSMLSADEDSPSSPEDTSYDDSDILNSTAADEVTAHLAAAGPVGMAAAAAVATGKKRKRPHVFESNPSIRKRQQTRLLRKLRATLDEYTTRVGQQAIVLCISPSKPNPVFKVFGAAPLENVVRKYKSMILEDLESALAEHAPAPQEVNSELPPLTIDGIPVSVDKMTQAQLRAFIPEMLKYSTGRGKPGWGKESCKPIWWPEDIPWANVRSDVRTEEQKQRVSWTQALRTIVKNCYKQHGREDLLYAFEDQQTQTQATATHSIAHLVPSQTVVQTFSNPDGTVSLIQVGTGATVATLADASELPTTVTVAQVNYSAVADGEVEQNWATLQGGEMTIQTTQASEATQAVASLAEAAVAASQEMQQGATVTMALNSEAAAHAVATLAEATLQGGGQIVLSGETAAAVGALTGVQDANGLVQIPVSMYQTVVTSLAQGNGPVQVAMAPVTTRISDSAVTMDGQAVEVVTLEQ
Sequence of Glucocorticoid receptor (Homo sapiens) (P04150 whole entry, looked up, the tested form may be a part): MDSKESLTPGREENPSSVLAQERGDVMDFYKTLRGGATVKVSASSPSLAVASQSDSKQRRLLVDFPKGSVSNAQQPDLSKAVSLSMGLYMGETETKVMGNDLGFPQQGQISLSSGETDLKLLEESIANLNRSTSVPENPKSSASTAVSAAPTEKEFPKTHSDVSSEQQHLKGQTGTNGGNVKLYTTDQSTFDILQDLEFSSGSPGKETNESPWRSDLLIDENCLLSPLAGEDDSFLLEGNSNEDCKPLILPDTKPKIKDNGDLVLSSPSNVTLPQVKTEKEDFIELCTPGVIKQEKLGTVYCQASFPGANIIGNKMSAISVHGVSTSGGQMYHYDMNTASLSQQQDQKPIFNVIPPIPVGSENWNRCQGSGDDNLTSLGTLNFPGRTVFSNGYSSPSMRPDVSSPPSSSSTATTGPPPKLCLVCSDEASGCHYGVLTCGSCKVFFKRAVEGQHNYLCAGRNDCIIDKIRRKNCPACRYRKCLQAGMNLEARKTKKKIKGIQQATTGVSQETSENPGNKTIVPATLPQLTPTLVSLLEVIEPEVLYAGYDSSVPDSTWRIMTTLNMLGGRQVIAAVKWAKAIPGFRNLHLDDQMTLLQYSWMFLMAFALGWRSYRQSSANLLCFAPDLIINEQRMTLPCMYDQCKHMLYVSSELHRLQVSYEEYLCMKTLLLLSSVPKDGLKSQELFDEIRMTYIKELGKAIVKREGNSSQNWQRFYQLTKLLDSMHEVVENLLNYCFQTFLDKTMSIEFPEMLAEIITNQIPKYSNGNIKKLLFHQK
Sequence of Hepatocyte nuclear factor 4-alpha (Homo sapiens) (P41235 whole entry, looked up, the tested form may be a part): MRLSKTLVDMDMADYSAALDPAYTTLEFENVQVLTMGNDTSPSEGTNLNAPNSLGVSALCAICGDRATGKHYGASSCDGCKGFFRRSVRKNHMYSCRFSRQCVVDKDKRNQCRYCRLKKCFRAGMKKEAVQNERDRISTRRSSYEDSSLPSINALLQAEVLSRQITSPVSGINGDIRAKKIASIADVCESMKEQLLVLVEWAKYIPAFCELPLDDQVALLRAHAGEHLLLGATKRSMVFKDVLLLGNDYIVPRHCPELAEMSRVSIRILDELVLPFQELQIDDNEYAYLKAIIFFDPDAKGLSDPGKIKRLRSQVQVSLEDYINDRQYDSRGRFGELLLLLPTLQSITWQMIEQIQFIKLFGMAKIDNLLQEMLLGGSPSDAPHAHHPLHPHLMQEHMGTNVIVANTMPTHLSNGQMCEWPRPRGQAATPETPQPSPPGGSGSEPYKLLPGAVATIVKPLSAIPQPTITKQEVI
Sequence of Oxysterols receptor LXR-alpha (Homo sapiens) (Q13133 whole entry, looked up, the tested form may be a part): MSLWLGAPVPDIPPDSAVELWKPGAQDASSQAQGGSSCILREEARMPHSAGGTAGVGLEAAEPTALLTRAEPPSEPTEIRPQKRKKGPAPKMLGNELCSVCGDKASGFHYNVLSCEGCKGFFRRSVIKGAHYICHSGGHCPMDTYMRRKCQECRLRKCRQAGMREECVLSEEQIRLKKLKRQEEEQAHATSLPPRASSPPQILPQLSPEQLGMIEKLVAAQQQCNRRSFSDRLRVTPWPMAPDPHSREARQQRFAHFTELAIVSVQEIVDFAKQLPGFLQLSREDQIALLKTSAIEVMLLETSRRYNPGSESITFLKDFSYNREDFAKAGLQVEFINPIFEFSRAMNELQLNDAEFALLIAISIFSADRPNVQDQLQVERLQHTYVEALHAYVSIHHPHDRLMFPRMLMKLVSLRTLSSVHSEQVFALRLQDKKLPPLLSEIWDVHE

Regarding `CC(C)Nc1ccc(Nc2ccccc2)cc1`, the result in assay [1], in assay [2], in assay [3], in [4], in assay [5] and in assay [6] was inactive. Further, the compound was called inactive in assay [7], in [8], in [9], in assay [11] and in assay [12]. Besides, the AC50 in assay [10] is 8.92 µM (active); in assay [13] it was 13.2 µM (active); in assay [14] it was 8.53 µM (active).

On to `O=S1(=O)OCC2C(CO1)C1(Cl)C(Cl)=C(Cl)C2(Cl)C1(Cl)Cl` (stereo unspecified), for which the outcome in assay [1], in assay [2], in assay [3], in assay [15], in [16] and in assay [6] was inactive. The result in [7] and in assay [14] was inactive. The AC50 in assay [8] is 178 µM (active); in assay [9], 172 µM (active); in assay [17] it was 8.15 µM (active); in assay [10], 44.5 µM (active); in assay [11], 170 µM (active); in [12], 18.3 µM (active). Also, the AC50 in [13] was 20 µM (active).

As for `CCCCC(CC)COP(=O)(Oc1ccccc1)Oc1ccccc1` (stereo unspecified), the result in [1], in [2], in assay [4], in assay [15] and in [16] was inactive. Further, the AC50 is 21.8 µM (active) in assay [5]; 143 µM (active) in [6]; 173 µM (active) in assay [7]; 158 µM (active) in assay [8]; 143 µM (active) in assay [9]; 159 µM (active) in assay [17]. Further, the concentration at half-maximal activity (AC50) in assay [10] is 12.2 µM (active); in [11], 87.1 µM (active); in assay [18], 9.63 µM (active); in assay [13], 12.1 µM (active); in assay [14], 20 µM (active).

Regarding `ClC(Cl)=C(c1ccc(Cl)cc1)c1ccccc1Cl`, the compound was classed as inactive in assay [1], in assay [2], in assay [19], in assay [15], in [5] and in [6]. In addition, the result in assay [7], in [9], in assay [17] and in [12] was inactive. In addition, the AC50 in [8] was 181 µM (active); in assay [10], 35.3 µM (active); in [11], 100 µM (active); in [18], 20 µM (active); in assay [13], 10.5 µM (active); in [14] it was 10.7 µM (active).
